# Results from PubChem BioAssay.
# Activity calls are given as the source filed them.
# Key:
# [1] = biological target: Albumin (Bos taurus) (UniProt P02769); assay: compounds binding labelled BSA control protein – biochemical, small-molecule microarray, Alexa647 label, 635/667 nm fluorescence, artefact control for SMM control protein annotation, profiling panel (AID 1118); details: BSA-A647 binding, fluorescence 635 nm, higher = more signal;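 further: score merges 667 nm emission intensity and signal-to-noise per printed compound spot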
# Albumin (Bos taurus), sequence (P02769 whole entry, looked up): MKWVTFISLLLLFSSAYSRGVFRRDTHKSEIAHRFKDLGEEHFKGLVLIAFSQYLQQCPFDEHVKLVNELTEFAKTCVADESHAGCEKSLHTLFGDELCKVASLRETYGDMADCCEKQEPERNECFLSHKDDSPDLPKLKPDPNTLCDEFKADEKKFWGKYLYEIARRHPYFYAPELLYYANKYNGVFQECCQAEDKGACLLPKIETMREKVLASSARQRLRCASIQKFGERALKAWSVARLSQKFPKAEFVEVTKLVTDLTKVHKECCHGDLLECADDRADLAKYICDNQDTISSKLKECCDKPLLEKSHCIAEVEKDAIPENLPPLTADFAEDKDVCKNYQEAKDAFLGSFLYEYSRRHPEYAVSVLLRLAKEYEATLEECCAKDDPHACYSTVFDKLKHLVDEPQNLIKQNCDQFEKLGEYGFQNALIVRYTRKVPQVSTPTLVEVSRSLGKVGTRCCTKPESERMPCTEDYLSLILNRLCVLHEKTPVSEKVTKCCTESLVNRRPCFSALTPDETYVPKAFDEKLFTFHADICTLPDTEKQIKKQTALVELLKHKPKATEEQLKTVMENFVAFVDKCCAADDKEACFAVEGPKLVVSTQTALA
# [2] = probe aXIP binding to arrayed compounds – biochemical, NeuroSMM set, 635/667 nm fluorescence, primary screen (AID 1119); details: small-molecule microarray, higher = more signal, called active from +8 up or from −8 down;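 further: probe is the protein aXip251-270 applied at 1 µg/mL to compound-printed slides; binding of probe to printed compounds measured as 667 nm fluorescence plus signal to noise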
# [3] = probe aNOTCH3 binding on compound microarray – biochemical, small-molecule microarray, 635/667 nm fluorescence, primary screen (AID 1120); details: higher = more signal;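 further: probe is a biotin-tagged antibody raised against NOTCH3 rather than NOTCH3 protein; score merges spot fluorescence near 667 nm with spot signal to noise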
# [4] = probe aNOTCH2 binding on compound microarray – biochemical, small-molecule microarray, 635/667 nm fluorescence, primary screen (AID 1121); details: higher = more signal;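 further: score merges feature fluorescence read at 667 nm with its signal to noise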
# [5] = biological target: Carbonic anhydrase 2 (Homo sapiens) (UniProt P00918); assay: compounds binding carbonic anhydrase 2 – biochemical, small-molecule microarray, Alexa647-labelled CAII, profiling panel (AID 1122); details: CAII-A647 binding fluorescence, higher = more signal
# [6] = COS7 lysate on small-molecule microarray, probe aHis, 635 nm (AID 1123); details: COS7 cell lysate, fluorescence, higher = more signal;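 further: z-score combines 667nm fluorescence intensity with signal-to-noise per printed compound spot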
# [7] = probe aLAP1 signal on lysate-treated microarray – cell lysate, small-molecule microarray, COS7 lysate, primary screen (AID 1124); details: probe aLAP1, fluorescence, higher = more signal;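 further: lysate comes from COS7 cells expressing LAP1 and is applied at 0.3 µg/mL; score merges spot fluorescence near 667 nm with signal-to-noise over triplicate slides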
# [8] = tested on: Sam68 (KHDRBS1); assay: compounds binding KHDRBS1 protein – biochemical, small-molecule microarray, 635 nm fluorescence, primary screen (AID 1125); details: higher = more signal;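 further: score merges 667 nm channel intensity with signal to noise over triplicate slides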
# [9] = tested on: Chordin-like protein 2 (CHRDL2); assay: compounds binding chordin-like 2 – biochemical, small-molecule microarray, 635 nm fluorescence, primary screen (AID 1126); details: fluorescence 635 nm, higher = more signal;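 further: printed compound slides probed with Chrdl2 protein at 4 µg/mL for 1 h at 4 C; score merges 667 nm emission intensity with signal to noise over three replicate slides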
# [10] = biological target: Concanavalin-A (Canavalia ensiformis) (UniProt P02866); assay: compounds binding concanavalin A lectin – biochemical, small-molecule microarray, Alexa647 label, 635 nm, artefact control for SMM control protein annotation, primary screen (AID 1127); details: ConA-A647 binding fluorescence, higher = more signal;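 further: z combines 667 nm emission intensity with signal-to-noise across three replicate slides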
# Concanavalin-A (Canavalia ensiformis), sequence (P02866 whole entry, looked up): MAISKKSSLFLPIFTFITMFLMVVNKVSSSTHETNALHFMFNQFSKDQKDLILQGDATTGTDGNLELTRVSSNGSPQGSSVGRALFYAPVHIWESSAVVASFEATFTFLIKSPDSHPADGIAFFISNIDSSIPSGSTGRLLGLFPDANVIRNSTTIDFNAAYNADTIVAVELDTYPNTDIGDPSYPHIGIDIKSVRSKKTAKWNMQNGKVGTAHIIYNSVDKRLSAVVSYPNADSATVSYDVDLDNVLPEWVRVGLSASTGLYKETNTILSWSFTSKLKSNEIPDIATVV
# [11] = compounds binding Alexa647 anti-His antibody – biochemical, small-molecule microarray, 635 nm fluorescence, artefact control for SMM control protein annotation, primary screen (AID 1128); details: higher = more signal;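 further: score merges feature fluorescence with signal-to-noise for each printed compound spot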
# [12] = tested on: Human papillomavirus type 1a E7 protein (residues 1-88); assay: HPV1a E7 small-molecule binders, primary screen, biochemical, small-molecule microarray, residues 1-88, 635 nm (AID 1129); details: small-molecule microarray binding, fluorescence 635 nm; higher = more signal
# [13] = biological target: Focal adhesion kinase 1 (Homo sapiens) (UniProt Q05397); assay: PTK2 protein binding on printed compound slides – biochemical, small-molecule microarray, 635/667 nm fluorescence, BSA, DTT, primary screen (AID 1130); details: 635 nm fluorescence, higher = more signal;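 further: composite of spot emission at 667 nm and signal to noise over triplicate slides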
# Focal adhesion kinase 1 (Homo sapiens), sequence (Q05397 whole entry, looked up): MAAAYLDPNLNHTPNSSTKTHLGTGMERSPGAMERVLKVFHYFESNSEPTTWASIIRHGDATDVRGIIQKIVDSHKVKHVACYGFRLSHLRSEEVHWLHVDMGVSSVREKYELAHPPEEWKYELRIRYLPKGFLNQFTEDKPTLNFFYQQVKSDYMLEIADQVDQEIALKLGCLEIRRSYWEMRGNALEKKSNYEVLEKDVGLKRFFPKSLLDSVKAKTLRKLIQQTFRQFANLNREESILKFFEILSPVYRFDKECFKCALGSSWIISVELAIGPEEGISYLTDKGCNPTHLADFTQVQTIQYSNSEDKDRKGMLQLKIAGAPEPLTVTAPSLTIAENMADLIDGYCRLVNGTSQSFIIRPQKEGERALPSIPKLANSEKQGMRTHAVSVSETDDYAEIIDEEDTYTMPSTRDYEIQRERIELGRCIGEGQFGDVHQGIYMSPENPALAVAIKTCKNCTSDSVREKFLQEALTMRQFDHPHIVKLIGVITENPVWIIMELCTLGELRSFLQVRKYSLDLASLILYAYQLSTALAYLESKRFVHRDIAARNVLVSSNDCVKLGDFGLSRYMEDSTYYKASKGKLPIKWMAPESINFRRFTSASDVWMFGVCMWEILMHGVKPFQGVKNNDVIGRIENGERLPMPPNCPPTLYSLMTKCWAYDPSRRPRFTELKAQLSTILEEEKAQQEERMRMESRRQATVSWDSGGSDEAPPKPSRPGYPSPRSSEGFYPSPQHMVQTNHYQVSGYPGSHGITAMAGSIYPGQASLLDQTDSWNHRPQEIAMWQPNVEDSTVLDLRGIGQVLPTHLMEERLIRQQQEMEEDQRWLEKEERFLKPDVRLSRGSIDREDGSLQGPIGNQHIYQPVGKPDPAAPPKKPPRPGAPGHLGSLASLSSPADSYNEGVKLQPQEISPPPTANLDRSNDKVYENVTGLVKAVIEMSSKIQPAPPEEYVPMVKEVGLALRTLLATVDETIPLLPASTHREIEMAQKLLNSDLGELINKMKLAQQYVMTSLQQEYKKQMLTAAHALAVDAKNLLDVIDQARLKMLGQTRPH
# [14] = tested on: Fibrinogen (Alexa647-labelled); assay: Alexa647-fibrinogen binding to printed small molecules – biochemical, small-molecule microarray, 635/667 nm fluorescence, artefact control for SMM control-protein annotation, profiling panel (AID 1131); details: fibrinogen-A647 binding fluorescence, higher = more signal;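 further: z-score merges 667 nm fluorescence with per-spot signal-to-noise over triplicate slides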
# [15] = biological target: Follistatin (Homo sapiens) (UniProt P19883); assay: FST protein binding to printed compounds – biochemical, small-molecule microarray, 635/667 nm fluorescence, primary screen (AID 1132); details: 635 nm fluorescence, higher = more signal
# Follistatin (Homo sapiens), sequence (P19883 whole entry, looked up): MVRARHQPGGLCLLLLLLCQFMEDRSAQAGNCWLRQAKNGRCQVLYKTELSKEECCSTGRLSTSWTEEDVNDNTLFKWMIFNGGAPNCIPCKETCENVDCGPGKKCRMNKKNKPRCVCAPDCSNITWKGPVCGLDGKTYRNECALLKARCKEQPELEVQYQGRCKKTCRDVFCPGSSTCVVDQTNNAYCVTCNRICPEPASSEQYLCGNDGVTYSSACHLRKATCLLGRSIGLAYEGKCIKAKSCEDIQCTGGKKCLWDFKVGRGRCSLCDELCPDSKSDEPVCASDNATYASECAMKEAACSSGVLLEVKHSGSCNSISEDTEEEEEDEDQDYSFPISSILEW
# [16] = biological target: Fibroblast growth factor 2 (Homo sapiens) (UniProt P09038); assay: basic fibroblast growth factor binding to printed compounds – biochemical, small-molecule microarray, 635/667 nm fluorescence, primary screen (AID 1133); details: FGF2, fluorescence 635/667, higher = more signal
# Fibroblast growth factor 2 (Homo sapiens), sequence (P09038 whole entry, looked up): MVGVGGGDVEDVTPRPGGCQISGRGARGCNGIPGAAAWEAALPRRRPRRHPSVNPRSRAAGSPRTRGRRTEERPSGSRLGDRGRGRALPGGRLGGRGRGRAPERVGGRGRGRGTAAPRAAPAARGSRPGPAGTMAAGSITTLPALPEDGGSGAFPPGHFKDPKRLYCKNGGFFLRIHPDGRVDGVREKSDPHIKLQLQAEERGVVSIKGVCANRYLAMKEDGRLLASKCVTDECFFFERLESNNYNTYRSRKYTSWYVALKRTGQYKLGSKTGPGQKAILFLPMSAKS
# [17] = JC-1 mitochondrial potential readout, lung cancer cells – cell-based, A549, JC-1 fluorescence, basal, 24 h, 100 nL, profiling panel (AID 1138); details: higher = more signal;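 further: A549 lung adenocarcinoma cells under basal conditions with no added stimulus; test concentration not given here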
# [18] = tested on: Lefty1; assay: Lefty1 protein binding to printed compounds – biochemical, small-molecule microarray, 635/667 nm fluorescence, primary screen (AID 1139); details: fluorescence 635/667, higher = more signal
# [19] = tested on: wheat germ agglutinin (Triticum aestivum), Alexa647-labelled; assay: Alexa647-WGA lectin binding to printed small molecules – biochemical, small-molecule microarray, 635/667 nm fluorescence, artefact control for SMM control-protein annotation, profiling panel (AID 1140); details: WGA-A647 binding, 635 nm fluorescence, higher = more signal;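 further: score merges 667 nm feature emission with signal to noise over triplicate slides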
# [20] = biological target: Luciferin 4-monooxygenase (Photinus pyralis) (UniProt P08659); assay: inhibition of purified Photinus pyralis luciferase – biochemical, luminescence, purified enzyme, 2006 set, primary screen (AID 1141); details: purified firefly luciferase, SteadyGlo luminescence, 30 min; higher = more signal, called active from +8 up or from −8 down;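 further: cell-free assay with purified firefly luciferase at 100 ng per well in PBS; test concentration not given here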
# Luciferin 4-monooxygenase (Photinus pyralis), sequence (P08659 whole entry, looked up): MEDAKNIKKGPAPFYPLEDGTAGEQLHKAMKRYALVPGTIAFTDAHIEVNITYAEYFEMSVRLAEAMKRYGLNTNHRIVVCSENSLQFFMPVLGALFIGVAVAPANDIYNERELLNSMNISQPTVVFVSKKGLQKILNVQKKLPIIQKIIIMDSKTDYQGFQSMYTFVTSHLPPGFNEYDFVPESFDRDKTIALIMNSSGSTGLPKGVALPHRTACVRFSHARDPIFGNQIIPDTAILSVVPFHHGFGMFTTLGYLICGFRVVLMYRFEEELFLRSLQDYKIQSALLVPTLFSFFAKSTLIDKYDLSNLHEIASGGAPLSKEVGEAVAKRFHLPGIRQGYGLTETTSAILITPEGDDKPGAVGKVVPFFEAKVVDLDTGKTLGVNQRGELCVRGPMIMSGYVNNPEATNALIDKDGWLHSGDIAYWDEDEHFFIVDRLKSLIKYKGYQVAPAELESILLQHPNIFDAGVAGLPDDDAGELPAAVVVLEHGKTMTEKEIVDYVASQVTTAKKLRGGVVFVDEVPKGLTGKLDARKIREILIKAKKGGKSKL
Structure (SMILES),composite z-score [1],composite Z-score [2],composite z-score [3],composite z-score [4],composite z-score [5],composite z-score [6],composite z-score [7],composite z-score [8],composite z-score [9],composite z-score [10],composite z-score [11],composite z-score [12],composite z-score [13],composite z-score [14],composite z-score [15],composite z-score [16],z-score [17],composite z-score [18],composite z-score [19],z-score [20]
[N-]=[N+]=Nc1ccccc1[C@@H]1OC(c2ccc(OCCCO)cc2)=N[C@]1(Cc1ccccc1)C(=O)NCC(O)CO (stereo not given in full),0.937,0.66 (inactive),0.453,0.178,0.765,3.2,1.14,0.897,-0.638,0.468,2.23,0.95,0.587,0.966,1.4,1.06,1.63,-0.823,1.2,-4.93 (inactive)
C=CCN1C(=O)[C@@]2(CCS(=O)(=O)c3ccccc3)N=C(c3ccc(OCCCO)cc3)O[C@H]2c2ccccc21,-0.567,-0.101 (inactive),-0.0302,-0.0664,0.277,2.53,0.207,0.988,0.83,1.12,1.34,1.25,0.763,0.884,1.45,1.78,0.821,0.952,0.37,-1.48 (inactive)
CCOC(=O)C[C@H]1[C@H](OC(=O)c2cc3ccccc3oc2=O)[C@@H](NC(=O)c2ccc(-c3ccccc3)cc2)c2cc(OCCCO)ccc2N1C(=O)c1ccc2ccccc2n1,0.111,0.6 (inactive),0.0864,-0.147,0.4,0.837,0.205,1.32,0.492,0.708,1.04,1.15,0.553,0.458,1.11,0.485,-0.408,0.964,0.543,0.778 (inactive)
[N-]=[N+]=NCc1ccccc1C[C@]1(C(N)=O)N=C(c2ccc(OCCCO)cc2)O[C@H]1c1ccccc1,0.96,-0.524 (inactive),0.073,-0.1,0.82,2.67,0.525,0.976,-1.03,0.533,0.409,1.21,0.196,0.496,1.31,-0.653,0.658,-0.625,1.14,0.856 (inactive)
CCCNC(=O)[C@@H]1c2ccccc2C(=O)N(C(C)C)[C@H]1c1ccc(CO)cc1,-0.342,0.251 (inactive),-0.0728,-0.0567,0.322,0.113,0.784,0.437,-0.605,0.208,3,-0.645,-0.19,-0.29,-0.577,-0.517,1.39,-0.371,-0.03,0.407 (inactive)
O=C1O[C@H](c2ccccc2)[C@H](c2ccccc2)N2[C@H]1[C@@H](C(=O)Nc1nc3ccccc3s1)[C@]1(C(=O)Nc3ccc(C#CC4(O)CCCCCC4)cc31)[C@H]2c1ccccc1OCCO,0.743,-0.305 (inactive),0.0459,-0.0454,0.461,1.82,0.398,1.3,0.413,1.07,1.41,1.2,0.193,0.943,1.3,0.903,-2.19,1.16,0.742,-0.62 (inactive)
[N-]=[N+]=NCc1ccccc1[C@@H]1OC(c2ccc(OCCCO)cc2)=N[C@]1(CCS(=O)(=O)c1ccccc1)C(=O)NCC(O)CO (stereo not given in full),0.979,0.131 (inactive),0.13,0.208,0.526,3.18,1.01,1.29,-0.563,1.18,2.39,1.28,0.546,1.03,1.29,1.05,-0.145,0.171,1.16,-1.93 (inactive)
O=C1OCC=C[C@H]2OC34C=CCN(Cn5nnc6ccccc65)C(=O)[C@H]3N(CCCO)C(=O)[C@@H]4[C@@H]12 (stereo not given in full),-0.877,-0.309 (inactive),-0.279,-0.185,0.847,-0.145,-0.124,-0.196,-0.682,-0.0288,0.21,-0.603,-0.506,-1.3,-0.537,-0.241,-0.842,-0.618,-0.43,0.314 (inactive)
O=C1O[C@H](c2ccccc2)[C@H](c2ccccc2)N2[C@H]1[C@@H](C(=O)NC[C@H](O)c1ccccc1)[C@]1(C(=O)Nc3ccc(C#CCCO)cc31)[C@H]2c1ccc(OCCO)cc1,0.834,0.182 (inactive),0.0311,-0.0666,0.627,1.7,-0.0479,1.29,-0.327,1.08,1.32,1.2,0.693,0.738,0.743,0.134,-0.552,0.329,1.01,-2.02 (inactive)
CN1C(=O)C2C=CC(C(O)C#Cc3ccccc3)N(Nc3ccccc3)C2C1=O (stereo not given),1.03,-0.0662 (inactive),0.405,0.0363,0.663,2.96,0.553,1.35,-0.0655,1.09,0.974,1.24,0.884,0.985,1.18,0.101,1.11,0.473,1.24,-1.21 (inactive)
O=C(NCC(F)(F)F)[C@@H]1c2ccccc2C(=O)N(Cc2cc(F)cc(C(F)(F)F)c2)[C@H]1c1ccc(CO)cc1,-0.463,0.57 (inactive),-0.355,-0.0644,0.295,0.837,-0.0879,-0.639,-1.11,-0.236,0.44,-0.178,-0.385,-0.78,-0.682,-0.843,-1.37,-1.24,-0.948,1.08 (inactive)
